Where “and” joins values, the source holds several entries; their conditions need not be identical. Equal entries are not always repeated. Calls of active or inactive are those of the source. Unless noted, how the calls were made is not given here.

Assay [1] in a line: anti-His antibody binders, primary screen, artefact control for SMM control protein annotation, biochemical, small-molecule microarray, 635 nm fluorescence (AID 1128).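 Further: score merges feature fluorescence with signal-to-noise for each printed compound spot.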 As to conditions: anti-His Alexa647 antibody binding, higher = more signal.
Assay [2] has as its system Human papillomavirus type 1a E7 protein (residues 1-88). Nature of the assay: HPV1a E7 small-molecule binders, primary screen, biochemical, small-molecule microarray, residues 1-88, 635 nm (AID 1129). As to conditions: small-molecule microarray binding, fluorescence 635 nm; higher = more signal.
The target of assay [3] is Focal adhesion kinase 1 (Homo sapiens) (UniProt Q05397). Nature of the assay: small-molecule microarray binders of FAK, primary screen, biochemical, 635/667 nm fluorescence, BSA, DTT (AID 1130).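 Further: composite of spot emission at 667 nm and signal to noise over triplicate slides.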 The following applies: PTK2 binding, 635 nm fluorescence, higher = more signal.
Chain of Focal adhesion kinase 1 (Homo sapiens) (Q05397 whole entry, looked up): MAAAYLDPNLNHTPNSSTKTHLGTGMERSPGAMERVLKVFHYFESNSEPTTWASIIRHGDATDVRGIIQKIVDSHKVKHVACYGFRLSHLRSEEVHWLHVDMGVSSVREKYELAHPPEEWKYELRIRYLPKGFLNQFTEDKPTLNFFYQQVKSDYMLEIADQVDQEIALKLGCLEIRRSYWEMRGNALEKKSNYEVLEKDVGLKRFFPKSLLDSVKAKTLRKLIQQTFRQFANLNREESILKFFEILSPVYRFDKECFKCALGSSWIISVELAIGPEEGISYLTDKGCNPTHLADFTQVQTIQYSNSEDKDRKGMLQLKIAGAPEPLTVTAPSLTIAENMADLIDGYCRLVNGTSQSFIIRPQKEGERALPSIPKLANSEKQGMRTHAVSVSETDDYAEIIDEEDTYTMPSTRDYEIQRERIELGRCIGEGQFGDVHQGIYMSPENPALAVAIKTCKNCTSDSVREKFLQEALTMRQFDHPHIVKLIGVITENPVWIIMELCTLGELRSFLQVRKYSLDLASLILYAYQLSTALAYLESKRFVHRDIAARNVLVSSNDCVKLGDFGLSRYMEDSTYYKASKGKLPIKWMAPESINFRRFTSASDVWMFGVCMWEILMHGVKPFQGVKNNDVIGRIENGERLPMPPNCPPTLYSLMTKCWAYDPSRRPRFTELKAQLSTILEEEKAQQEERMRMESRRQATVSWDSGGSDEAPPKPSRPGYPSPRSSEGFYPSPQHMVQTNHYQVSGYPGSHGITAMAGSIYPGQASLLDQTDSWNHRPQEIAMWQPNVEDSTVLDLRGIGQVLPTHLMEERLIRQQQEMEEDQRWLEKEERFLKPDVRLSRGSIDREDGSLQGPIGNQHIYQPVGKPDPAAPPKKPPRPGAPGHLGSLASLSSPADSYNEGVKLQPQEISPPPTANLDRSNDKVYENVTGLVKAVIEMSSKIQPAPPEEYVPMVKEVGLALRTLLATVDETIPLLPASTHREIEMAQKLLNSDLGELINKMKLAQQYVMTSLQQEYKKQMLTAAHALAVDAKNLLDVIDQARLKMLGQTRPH
The subject of assay [4] is Fibrinogen (Alexa647-labelled). Nature of the assay: fibrinogen binders on compound microarrays, profiling panel, artefact control for SMM control-protein annotation, biochemical, small-molecule microarray, 635/667 nm fluorescence (AID 1131).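 Further: z-score merges 667 nm fluorescence with per-spot signal-to-noise over triplicate slides.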 The following applies: fibrinogen-A647 binding fluorescence, higher = more signal.
For assay [5], the target named is Follistatin (Homo sapiens) (UniProt P19883). Nature of the assay: follistatin binders on small-molecule microarrays, primary screen, biochemical, small-molecule microarray, 635/667 nm fluorescence (AID 1132). The following applies: FST binding, 635 nm fluorescence, higher = more signal.
Chain of Follistatin (Homo sapiens) (P19883 whole entry, looked up): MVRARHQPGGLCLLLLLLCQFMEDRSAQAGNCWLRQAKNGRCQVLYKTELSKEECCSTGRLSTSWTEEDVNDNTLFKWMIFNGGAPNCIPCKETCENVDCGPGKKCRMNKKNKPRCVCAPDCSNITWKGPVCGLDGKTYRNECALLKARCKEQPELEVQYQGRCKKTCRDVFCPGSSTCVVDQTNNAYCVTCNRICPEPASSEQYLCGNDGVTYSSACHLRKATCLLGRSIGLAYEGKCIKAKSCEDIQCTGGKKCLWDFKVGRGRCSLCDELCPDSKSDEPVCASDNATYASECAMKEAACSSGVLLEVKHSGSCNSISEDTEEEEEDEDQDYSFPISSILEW
Assay [6] has as its target Fibroblast growth factor 2 (Homo sapiens) (UniProt P09038). Nature of the assay: FGF2 binders on small-molecule microarrays, primary screen, biochemical, small-molecule microarray, 635/667 nm fluorescence (AID 1133). The following applies: small-molecule microarray binding, FGF2, fluorescence 635/667; higher = more signal.
Assay [7] can be described thus: mitochondrial membrane potential change in A549 cells, profiling panel, cell-based, JC-1 fluorescence, basal, 24 h, 100 nL (AID 1138).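 Further: A549 lung adenocarcinoma cells under basal conditions with no added stimulus; test concentration not given here.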 As to conditions: higher = more signal.
The subject of assay [8] is Lefty1. Nature of the assay: Lefty1 binders on small-molecule microarrays, primary screen, biochemical, small-molecule microarray, 635/667 nm fluorescence (AID 1139). As to conditions: small-molecule microarray binding, fluorescence 635/667; higher = more signal.
Assay [9] deals with wheat germ agglutinin (Triticum aestivum), Alexa647-labelled. Nature of the assay: wheat germ agglutinin binders on compound microarrays, profiling panel, artefact control for SMM control-protein annotation, biochemical, small-molecule microarray, 635/667 nm fluorescence (AID 1140).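 Further: score merges 667 nm feature emission with signal to noise over triplicate slides.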 The following applies: WGA-A647 binding, 635 nm fluorescence, higher = more signal.
In assay [10] the target is Luciferin 4-monooxygenase (Photinus pyralis) (UniProt P08659). Nature of the assay: firefly luciferase enzyme inhibitors, primary screen, biochemical, luminescence, purified enzyme, 2006 set (AID 1141).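 Further: cell-free assay with purified firefly luciferase at 100 ng per well in PBS; test concentration not given here.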 As to conditions: SteadyGlo luminescence, 30 min, higher = more signal, called active from +8 up or from −8 down.
Chain of Luciferin 4-monooxygenase (Photinus pyralis) (P08659 whole entry, looked up): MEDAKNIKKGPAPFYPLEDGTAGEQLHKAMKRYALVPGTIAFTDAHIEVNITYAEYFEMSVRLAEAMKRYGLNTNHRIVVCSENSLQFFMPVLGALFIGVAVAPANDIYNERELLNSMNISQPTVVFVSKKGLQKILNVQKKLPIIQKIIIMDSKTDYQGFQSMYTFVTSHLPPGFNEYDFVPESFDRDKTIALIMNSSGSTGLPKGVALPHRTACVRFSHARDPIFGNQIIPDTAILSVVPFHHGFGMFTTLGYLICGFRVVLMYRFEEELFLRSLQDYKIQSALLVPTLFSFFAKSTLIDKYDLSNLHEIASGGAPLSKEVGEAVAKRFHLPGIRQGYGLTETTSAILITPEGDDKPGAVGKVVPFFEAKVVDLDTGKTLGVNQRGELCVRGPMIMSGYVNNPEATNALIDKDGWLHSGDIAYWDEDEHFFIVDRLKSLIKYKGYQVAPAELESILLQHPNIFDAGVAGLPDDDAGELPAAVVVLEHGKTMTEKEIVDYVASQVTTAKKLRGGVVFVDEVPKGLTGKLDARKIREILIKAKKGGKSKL
The test system of assay [11] is Wnt5a (protein binding on small-molecule microarray). Nature of the assay: Wnt5a binders on small-molecule microarray, primary screen, biophysical, 635/667 nm fluorescence (AID 1142).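 Further: fluorescence read at 667 nm with signal to noise per printed feature.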 The following applies: 635 nm fluorescence, higher = more signal.
A short description of assay [12]: cell viability in Huh7 cells, primary screen, cytotoxicity control for HCV replication inhibitor project, CellTiter-Glo luminescence, basal, 48 h (AID 1143).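 Further: Huh7 hepatoma cells carrying a hepatitis C replication reporter with no stimulus; test concentration not given here.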 As to conditions: Huh7 HCV replicon, higher = more signal, called active from +8 up or from −8 down.
Assay [13] can be described thus: P. aeruginosa biofilm formation inhibitors, primary screen, PAO1 strain, BacTiter-Glo luminescence, LB-PBS (AID 1144). The following applies: 12 h, higher = more signal.
Assay [14] can be described thus: CREB reporter modulators without forskolin, primary screen, cell-based, PC12, CRE-LacZ reporter, unstimulated (AID 1145). The following applies: no forskolin, luminescence, 4.5 h, higher = more signal, called active from +8 up or from −8 down.
The nature of assay [15]: CREB reporter modulators under forskolin, primary screen, cell-based, PC12, CRE-LacZ reporter, forskolin-stimulated (AID 1146).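 Further: PC12 cells with 6xCRE LacZ reporter stimulated by forskolin 10 µM; beta-galactosidase reporter signal reflecting CREB driven transcription.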 The following applies: luminescence, 4.5 h, higher = more signal, called active from +8 up or from −8 down.
Assay [16] concerns the target Streptavidin (Streptomyces avidinii) (UniProt P22629). Nature of the assay: streptavidin binders on small-molecule microarray, primary screen, artefact control for SMM compound annotation, biophysical, 635/667 nm fluorescence (AID 1147).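 Further: signal reflects streptavidin binding to arrayed compounds as a control protein.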 As to conditions: streptavidin binding, higher = more signal.
Assay [17] in a line: small-molecule binders of probe aInhba, primary screen, biochemical, small-molecule microarray, 635/667 nm fluorescence (AID 1148).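 Further: score merges 667nm spot fluorescence with signal-to-noise for antibody binding to printed compounds.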 The following applies: higher = more signal.
Assay [18] has as its target Torsin-1A (Homo sapiens) (UniProt O14656). Nature of the assay: torsin A binders from cell lysate, primary screen, small-molecule microarray, wild-type, 635/667 nm (AID 1149). The following applies: COS7 hTOR1A-WT lysate, 635 nm fluorescence, higher = more signal.
For assay [19] the target is unchanged. Nature of the assay: small-molecule binders of mutant TOR1A in lysate, primary screen, cell lysate, small-molecule microarray, COS7 lysate, 635/667 nm fluorescence (AID 1150).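 Further: score pools 667 nm emission and signal to noise measuring lysate protein binding.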 The following applies: COS7 hTOR1A mutant lysate, 635 nm fluorescence, higher = more signal.
In assay [20] the test system is Sonic hedgehog protein (Shh). Nature of the assay: small-molecule binders of Shh protein, primary screen, biochemical, small-molecule microarray, 635/667 nm fluorescence (AID 1151).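 Further: Shh protein binding to compounds spotted on small-molecule microarray slides; score combines spot fluorescence intensity with signal-to-noise across triplicate slides.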 The following applies: small-molecule microarray binding, 635 nm fluorescence; higher = more signal.

Chain of Fibroblast growth factor 2 (Homo sapiens) (P09038 whole entry, looked up): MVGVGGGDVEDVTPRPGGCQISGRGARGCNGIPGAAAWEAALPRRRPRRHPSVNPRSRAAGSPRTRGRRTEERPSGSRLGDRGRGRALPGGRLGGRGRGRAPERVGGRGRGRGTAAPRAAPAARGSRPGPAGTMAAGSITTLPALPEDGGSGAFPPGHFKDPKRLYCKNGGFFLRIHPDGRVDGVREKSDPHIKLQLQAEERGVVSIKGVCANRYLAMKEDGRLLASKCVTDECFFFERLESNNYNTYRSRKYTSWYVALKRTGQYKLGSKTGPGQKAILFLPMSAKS
Chain of Streptavidin (Streptomyces avidinii) (P22629 whole entry, looked up): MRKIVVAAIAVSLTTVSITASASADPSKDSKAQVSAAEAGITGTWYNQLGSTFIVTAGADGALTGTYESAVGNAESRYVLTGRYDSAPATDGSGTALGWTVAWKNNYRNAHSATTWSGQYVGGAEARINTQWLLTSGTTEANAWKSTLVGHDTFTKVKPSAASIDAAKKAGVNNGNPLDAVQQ
Chain of Torsin-1A (Homo sapiens) (O14656 whole entry, looked up): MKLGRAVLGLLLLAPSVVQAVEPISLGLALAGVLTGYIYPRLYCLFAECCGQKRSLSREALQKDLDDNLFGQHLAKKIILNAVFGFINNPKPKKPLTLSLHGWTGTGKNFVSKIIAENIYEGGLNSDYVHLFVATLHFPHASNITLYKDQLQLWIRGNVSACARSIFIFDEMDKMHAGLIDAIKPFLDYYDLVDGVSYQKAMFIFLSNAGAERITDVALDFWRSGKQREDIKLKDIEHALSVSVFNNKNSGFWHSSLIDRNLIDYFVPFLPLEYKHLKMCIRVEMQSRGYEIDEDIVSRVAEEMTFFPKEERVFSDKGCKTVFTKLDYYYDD

In the case of `COc1ccc(COC(=O)NN=C2C[C@@H](O)[C@@H](O)[C@@H]3[C@@H]4C(=O)N(C(C)(C)C)C(=O)[C@@H]4CC[C@H]23)cc1`, the composite z-score was found to be 1.34 in assay [1]; 0.797 in assay [2]; 0.0704 in [3]; 0.816 in assay [4]; 0.126 in assay [5]; 0.699 in [6]. The composite z-score was 0.281 in assay [8]; 0.0873 in [9]; -0.0647 in assay [11]; -0.199 in [16]; -0.151 in [17]; 0.656 in assay [18]. The composite z-score in assay [19] is -0.178; in assay [20], 0.352. Besides, the z-score was 0.453 in assay [7]; -1.08 (inactive) in assay [10]; -1.47 (inactive) in assay [12]; 0.439 (inactive) in assay [13]; 0.876 (inactive) in [14]; 0.479 (inactive) in assay [15].

`C=CCN(CCCCC)C(=O)C(c1cccs1)N(C(=O)/C=C\C(=O)O)c1c(Cl)cccc1CO` (stereo not given): the composite z-score in [1] is -2 and 0.586; in assay [2] it was -0.682 and -0.485; in [3], -0.519 and -0.564; in assay [4], -1.31 and -2.3; in assay [5] it was -1.36 and -2.16; in assay [6], -2.06 and -2.71. Also, the composite z-score was -1.88 and -1.54 in assay [8]; -1.74 and -0.357 in assay [9]; -0.473 and -1.02 in assay [11]; -1.34 and -1.63 in [16]; -0.202 and -0.233 in assay [17]; -2.37 and -3.28 in [18]. Further, the composite z-score in assay [19] is -0.23 and -2.06; in assay [20] it was -1.14 and -0.909. Moreover, the z-score in assay [7] was -0.634 and 0.534; in assay [10] it was -0.0903 (inactive) and -0.46 (inactive); in assay [12], 0.497 (inactive) and 0.165 (inactive); in [13], 0.858 (inactive) and 2.29 (inactive); in assay [14] it was 0.605 (inactive) and -0.212 (inactive); in assay [15] it was 1.2 (inactive) and 0.266 (inactive).

`CC(C)[Si]1(C(C)C)OCc2cc(CCCc3cc4c(c(CCc5ccccc5)n3)[Si](C(C)C)(C(C)C)OC4)nc(CCc3ccccc3)c21`: the composite z-score in [1] is -0.779 and 0.0773; in assay [2], -0.265 and 0.56; in assay [3], -0.293 and -0.0124; in [4], -0.551 and 0.0539; in [5], -0.43 and 0.238; in [6], -0.0119 and 0.483. Also, the composite z-score was -0.11 and 0.41 in assay [8]; -1.24 and -0.214 in assay [9]; 0.0898 and 0.0154 in assay [11]; -0.59 and 0.473 in assay [16]; -0.0791 and 0.0442 in assay [17]; -0.473 and 0.21 in [18]. Besides, the composite z-score in assay [19] is 0.0547 and 0.39; in [20] it was 0.405 and 0.595. In addition, the z-score in assay [7] is 0.627 and 0.00206; in [10], -1.11 (inactive) and 0.714 (inactive); in [12] it was -0.871 (inactive) and 0.114 (inactive); in [13], 0.0644 (inactive); in assay [14], 0.731 (inactive) and 0.469 (inactive); in assay [15], -0.315 (inactive) and 0.352 (inactive).

As for `COc1ccc(O[C@H]2C=C[C@@H](c3ccccc3)O[C@@H]2COC(=O)CCC(C)=NO[C@H](C)c2cn([C@H](CO)Cc3ccccc3)nn2)cc1`, the composite z-score in [1] is 2.33 and 1.58; in assay [2] it was -0.0422 and 0.437; in assay [3] it was 0.142 and -0.0962; in assay [4], 0.643 and 0.766; in assay [5], 0.125 and 0.326; in assay [6], 0.218 and 0.684. Further, the composite z-score in assay [8] is 0.653 and 0.557; in assay [9], 0.207 and 0.223; in assay [11], 0.205 and -0.274; in [16] it was 0.379 and 2.03; in assay [17], 0.344 and 0.104; in assay [18] it was 0.362 and 0.702. The composite z-score was 0.127 and 0.463 in [19]; 0.372 and 1.69 in [20]. Moreover, the z-score in assay [7] is -1.04 and -0.144; in [10] it was 0.845 (inactive) and -0.59 (inactive); in assay [12] it was -1.93 (inactive) and -1.7 (inactive); in assay [13], 0.916 (inactive) and 1.05 (inactive); in assay [14] it was 2.66 (inactive) and 1.53 (inactive); in [15], 1.83 (inactive) and 0.775 (inactive).

The values are drawn from PubChem BioAssay.
